RGS4 inhibitor: blocks human RGS4-accelerated GTP hydrolysis. P49798. Transcreener GDP fluorescence polarization, RGS4-accelerated GTP hydrolysis. Potency, µM (titrated, usually from 114 µM), without a hit: top-dose activity change, negative = inhibition, actives largely listed as inhibitors. 390,000 tested, 0.039% active. AID 504845; further: nearly all actives have a fitted effect of over 75% in size
Target sequence (P49798 whole entry, looked up): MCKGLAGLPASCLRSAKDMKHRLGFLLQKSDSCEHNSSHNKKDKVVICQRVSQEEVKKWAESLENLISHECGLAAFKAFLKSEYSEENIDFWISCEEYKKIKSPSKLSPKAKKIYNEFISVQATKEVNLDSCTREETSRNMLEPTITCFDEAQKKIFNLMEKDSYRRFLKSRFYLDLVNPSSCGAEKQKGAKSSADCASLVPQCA
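MLSMR compounds (23 nl, pin-transferred) preincubated 10 min at room temperature with a 500nM (2x) first reagent, then RGS4 at 900nM (2x) plus Transcreener GDP mix added; fluorescence polarization (620/688 nm) read before and after 90 min at 30 °C.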
TDP1 block: TDP1 (human) enzyme inhibition; Q9NUW8; recombinant TDP1, AlphaScreen DNA substrate cleavage; Potency, µM (highest dose often 130 µM), without a hit: at the highest dose activity change, negative = inhibition, usual class: inhibitors; 350,000 tested, 0.28% active; AID 485290; further: nearly all actives have a fitted effect of over 40% in size
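Signal: AlphaScreen proximity between streptavidin donor and anti-FITC acceptor beads on intact substrate. Reaction: Tdp1 1 nM, substrate 15 nM final, 5 min RT after 15 min compound preincubation.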
KAT2A inh: GCN5L2 (KAT2A) acetyltransferase inhibition; Q92830; GCN5L2 HAT assay, ThioGlo1 CoA-SH fluorescence; Potency, µM (doses to about 58.9 µM), for the others: top-dose activity change, negative = inhibition, most hits filed as inhibitors; 390,000 tested, 0.21% active
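Compounds, pin-transferred from DMSO stocks, meet 20nM GCN5L2 for 15 min before the reaction begins with H3(1-25) peptide (75uM) and acetyl-CoA (70uM). Thiol-reactive ThioGlo1 reports CoA release over 20 min at room temperature.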
BLM helicase inh: Bloom syndrome helicase (human) inhibition; P54132; recombinant BLM DNA unwinding, fluorescence dequenching; Potency, µM (series often up to 56.1 µM), without a hit: at the top dose activity change, negative = inhibition, most hits filed as inhibitors; 350,000 tested, 0.2% active;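 further: plate controls were vehicle for no effect and no enzyme for full effect; nearly all actives have a fitted effect of over 35% in size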
RECQ1 inh: blocks DNA unwinding by human RECQ1 | 240,000 tested, 0.54% active | P46063 | RECQ1 DNA unwinding, red fluorescence kinetic read | Potency, µM (series often up to 57.3 µM), without a hit: top-dose activity, negative = inhibition, usual class: inhibitors;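 further: plate controls were vehicle for no effect and no enzyme for full effect; nearly all actives have a fitted effect of over 30% in size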
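RECQ1T1 50 nM; forked duplex (20 bp + 30-nt ss tails) 200 nM, ATP 2 mM final; pH 8.0, 2 mM MgCl2, 2.5 ug/ml poly(dI-dC); 15 min compound preincubation; discontinuous kinetic read over 2 h at RT.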
APE1 inh: APE1 (human) endonuclease inhibition; 350,000 tested, 0.35% active; AID 2517; recombinant APE1, TAMRA/BHQ-2 abasic DNA cleavage fluorescence; P27695; Potency, µM (series often up to 65.8 µM), for inactives: at the highest dose activity change, negative = inhibition, most hits filed as inhibitors;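 further: plate controls were vehicle for no effect and reference inhibitor for full effect; nearly all actives have a fitted effect of over 55% in size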
Target sequence (P27695 whole entry, looked up): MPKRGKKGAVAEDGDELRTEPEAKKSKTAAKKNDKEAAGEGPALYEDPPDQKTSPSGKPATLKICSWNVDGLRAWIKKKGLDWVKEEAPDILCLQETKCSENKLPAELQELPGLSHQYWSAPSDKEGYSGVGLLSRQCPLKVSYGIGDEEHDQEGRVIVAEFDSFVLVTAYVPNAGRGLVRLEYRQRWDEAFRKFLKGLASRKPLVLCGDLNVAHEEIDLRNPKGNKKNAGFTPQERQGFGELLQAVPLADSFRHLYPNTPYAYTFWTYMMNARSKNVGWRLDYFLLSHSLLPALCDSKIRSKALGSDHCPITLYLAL
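Kinetic fluorescence read (525 ex/598 em nm, three reads 60 s apart) of AP-site incision; signal = third minus first read. Enzyme 0.75 nM, dual-labelled THF duplex 50 nM, compound preincubation 15 min RT.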
The depositor's hits bear a star; i = inactive; u = inconclusive; x = not tested or not shown; ! = repeats disagree; [ ] = remark or other dose. Compounds with a hit are over-represented: about 0.87% of the library has one in this group of screens. The call rests on the fitted dose curve; in most records, active means well fitted curve in the direction sought with a large enough effect; inconclusive means small, poorly fitted or top-dose-only effect, or another doubt; inactive means no such curve, though single readings can be large; an effect the other way counts as inactive or inconclusive. Unless noted, on the % scale 0 is the no-effect control and ±100 the full control effect; potency means the concentration at half of the fitted maximal effect.

SMILES | RGS4 inhibitor | TDP1 block | KAT2A inh | BLM helicase inh | RECQ1 inh | APE1 inh
Nc1nnc(-c2cccc3ccccc23)o1 | x | x | x | x | x | -2.7%
Cc1cc(C)c2c(n1)sc1c(=O)n(-c3cc(Cl)ccc3C)nnc12 | 7.1% | 7.0% | 3.8% | -2.0% | x | x
COc1ccc(-c2cc3ccc(O)cc3oc2=O)cc1 | -38.8% | 1.7% | 31.6µM* | -6.0% | x | -20.6%
N=C1/C(=C/c2ccco2)C(=O)N=C2SC(CC(=O)N3CCCC3)=NN12 | 16.8%[56.9 µM] | 20µM* | -28.2% | -27.2% | x | -27.0%
CCn1cc(C(=O)O)c(=O)c2cc(F)c(N3CCN(C(=S)NC(=O)c4cccc(C)c4)CC3)cc21 | -5.6% | x | 16.7% | 3.6% | -8.4% | -5.8%
COc1ccc(-c2csc(NC(=O)CSc3nc4ccccc4c(=O)[nH]3)n2)cc1 | -14.5% | 79.4µM* | -10.0% | -14.6% | x | 20.7%[12.4 µM]
O=C(COC(=O)/C=C/c1ccco1)NCCc1ccccc1 | -19.2% | 28.2µM* | -1.9% | -8.6% | i | u
COc1ccccc1-c1cc(-c2ccc(O)cc2)nc(N)c1C#N | 11.1% | x | -7.7% | 31.6µM* | x | 26.7µM*
CC1CCc2c(sc(NC(=O)/C=C/c3cccs3)c2C(=O)O)C1 (stereo not drawn) | -13.8% | -6.6% | -19.5% | -6.0% | x | 11.9µM*
CCCCCCCCCCCCCCCC(=O)NCC(COP(=O)([O-])OCC[N+](C)(C)C)OCC (stereo not drawn) | 21.2µM* | -5.7%[56.1 µM] | 0.5% | x | -4.3% | -7.4%
CC(=O)N[C@@H](CCCNC(=N)N)C(=O)N[C@H](CC1CCCCC1)C(=O)N[C@@H]1CCC2SC[C@@H](C(=O)N[C@H](CCCNC(=N)N)C(=O)N[C@H](Cc3ccc(Cl)cc3)C(N)=O)N2C1=O (stereo partly drawn) | x | 8.9% | 31.0% | -12.9% | -20.2% | -2.1%
O=C(CN1C(=O)COc2ccc(S(=O)(=O)Nc3ccccc3)cc21)NCc1ccccc1Cl | 0.9% | 5.6% | 0.2% | -3.9% | x | x
O=C(CCN1C(=O)S/C(=C\c2ccc(Cl)cc2)C1=O)Nc1ccc(C(=O)O)cc1 | -29.7% | 28.2µM* | u | -5.0% | x | u
NC(=O)C1CCN(c2nc(-c3cccc([N+](=O)[O-])c3)cs2)CC1 | x | x | x | x | x | -8.0%
Cc1ccc(NC(=O)CN2C(=O)S/C(=C\c3ccc(-c4cccc(C(=O)O)c4C)o3)C2=O)cc1C | u | 79.4µM* | -0.1% | u | 12.4% | u
NC(=O)NN=C1c2cc(S(=O)(=O)N3CCOCC3)ccc2-c2ccc(S(=O)(=O)N3CCOCC3)cc21 | -16.7% | 1.9% | x | x | x | x
CCOC(=O)c1ccc(NC(=O)c2ccc3c(c2)CCN3S(=O)(=O)c2ccc(Cl)cc2)cc1 | -10.2% | 0.0% | -8.6% | -3.9% | x | x
O=C(CCN1C(=O)/C(=C\C=C\c2ccccc2)SC1=S)Nc1ccc(C(=O)O)cc1 | u | 14.1µM* | u | u | x | 13.4µM*
Cc1ccc(OCc2ccc(C(=O)O)o2)cc1C | 34.1% | x | -15.1% | -6.9% | x | -3.5%
O=C1CCc2cc(S(=O)(=O)Nc3ccc(-c4ccccc4)cc3)ccc2N1 | x | 2.7% | x | x | x | x
CC(C)(C)n1ncc2c(=O)n(Cc3ccc(Cl)c(SC(F)(F)F)c3)cnc21 | x | x | x | x | x | 15.4%
CS(=O)(=O)C1=NN2C(=N)/C(=C\c3ccc(OC(=O)c4ccco4)cc3)C(=O)N=C2S1 | -4.9% | 50.1µM* | -12.2% | -15.5% | x | -39.3%
CC(C)C(C)(C#N)NC(=O)CSc1nc2scc(-c3ccco3)c2c(=O)n1-c1ccccc1 (stereo not drawn) | 3.6%[11.4 µM] | x | -4.3% | u | 20µM* | u
O=C(c1ccco1)N(c1ccccn1)c1ccccn1 | -28.2% | 4.7% | 2.0% | 2.6% | 7.3% | 1.2%
COC(=O)C1=C(C)[C@H](O)[C@@H](C)[C@](C)(c2cc(OC)c(C)c(OC)c2COc2ccccc2)O1 | x | 5.6% | x | 3.2% | i | -0.1%
SMILES | RGS4 inhibitor | TDP1 block | KAT2A inh | BLM helicase inh | RECQ1 inh | APE1 inh
Cc1nn(Cc2ccc(F)cc2)c(C)c1NC(=O)c1cc2ncc(Br)cn2n1 | -2.8% | 31.6µM* | -3.7% | -15.7% | -10.8% | -11.5%
Cn1c2ccccc2c(=O)n2c(=O)c3ccccc3cc12 | x | -1.0% | 1.0% | 25.1µM* | 0.1% | u
Cc1cc(C(=O)O)ccc1[C@H](N)C(=O)O | x | -7.3% | -2.4% | -1.9% | 2.7% | 39.8µM*!
CCOC(=O)c1sc(NC(=O)C2CC=CCC2C(=O)O)nc1C (stereo not drawn) | 10.7% | 22.4µM* | -3.4% | -0.8% | -0.2% | u
COc1ccc(CCc2c[nH]c(=O)c3cncnc23)cc1OC | 30.3% | 2.1% | x | x | x | x
CC(=O)c1nn(-c2cccc(Br)c2)cc1C(=O)c1ccc(Cl)cc1 | 29.5% | 1.3% | -7.8% | 5.0% | -1.4% | 17.9%
CCSc1nnc(NC(=O)CN2C(=O)C3CC=CCC3C2=O)s1 (stereo not drawn) | 12.2% | 2.7% | 0.0% | -0.4% | 20.4% | -4.1%
O=S1(=O)N=C(Oc2cccc(C(F)(F)F)c2)c2ccccc21 | x | 1.7% | x | x | x | x
COC(=O)c1cnn(-c2ccc(C(=O)Nc3ccc(C(C)=O)cc3)cc2)c1N | -7.8% | 35.5µM* | -2.0% | -1.0% | x | 18.8%
O=C(N/N=C/c1ccc[nH]1)c1ccc(O)cc1 | -6.5% | 11.9% | 1.3% | -6.1% | i | -3.5%
Cc1c(P(=S)(c2ccccc2)c2ccccc2)[n+]2ccccc2n1CC(=O)c1ccccc1 | x | 1.0% | x | x | x | x
N#Cc1nc(NCC(F)F)c2ncn(-c3cc(F)cc(F)c3)c2n1 | x | -0.9% | x | x | x | x
O=C(/C=C/c1cccs1)Nc1scc(-c2ccccc2)c1C(=O)O | -30.2% | 31.6µM* | -20.5% | u | -9.0% | u
Cn1c(SCC(=O)O)nc2sc3c(c2c1=O)CCC3 | -9.0% | x | -15.9% | 3.6% | x | -10.4%
COC(=O)C1=C(C(=O)OC)[C@@H]2N(C)c3ccc(OC)cc3[C@@]23C[C@@H](C(=O)OC)N(S(=O)(=O)c2ccc(C(F)(F)F)cc2)C3=N1 | x | 14.3%[12.3 µM] | x | -8.3%[12.4 µM] | -0.7%[11.5 µM] | -2.3%[12.4 µM]
Nc1cccc(S(=O)(=O)N2CCOCC2)c1 | -4.2% | 0.9% | x | x | x | x
CCSc1nnc(NC(=O)C2CC=CCC2C(=O)O)s1 (stereo not drawn) | 19.2% | 56.2µM* | -3.4% | 0.3% | 1.1% | u
O=C(N/N=C1/C(=O)c2cccc3cccc1c23)c1ccc(Cl)cc1 | u | x | -22.5% | 10µM* | i | 0.5%
CN(Cc1ccccc1)C(=O)c1ccco1 | 21.9% | 0.0% | -6.6% | -6.5% | i | 3.7%
C=CCOc1ccc(Br)cc1/C=C1/SC(=Nc2ccc(C(=O)O)cc2)NC1=O | u | 79.4µM* | -11.8% | -20.6% | i | 1.1%

High-throughput results deposited in PubChem by National Center for Advancing Translational Sciences (NCATS).
